Growth data for nine compounds are collected here from PubChem BioAssay (NCI).

Among the test systems are SK-MEL-2 melanoma; UO-31 renal; TK-10 renal; ACHN renal; CAKI-1 renal; A498 renal; CCRF-CEM leukemia; MOLT-4 leukemia; SR leukemia; RPMI-8226 leukemia; OVCAR-8 ovarian; OVCAR-5 ovarian; OVCAR-4 ovarian; SK-OV-3 ovarian; IGROV1 ovarian; OVCAR-3 ovarian; HS 578T breast; NCI/ADR-RES ovarian; EKVX NSCLC; SN12C renal.
Holding throughout (experiment): NCI-60 one-dose screen, 48 h (100 = growth as untreated, 0 = no growth, -100 = all killed)
Conditions in all cases: 10 µM unless noted

Compounds without any hit were thinned out: in the full panel of roughly 83,000, 20% have a hit.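 Cell lines were cultured in 96-well plates, exposed to a single compound concentration, and assessed for percent growth 48 hours later.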 Unmarked numbers belong to inactive results. Active and inactive are the calls of the source. Rule for the calls: active = growth percent below 10; inactive = the rest.

Turning to `CCOC(C=O)OCC`, the growth is 102% in the assay on SK-MEL-2 melanoma; 94.4% with UO-31 renal; 93.1% in the assay on TK-10 renal; 112% with ACHN renal; 97.8% in the assay on CAKI-1 renal; 93.3% in the assay on A498 renal. Also, the growth in the assay on CCRF-CEM leukemia was 99.1%; in the assay on MOLT-4 leukemia, 85.2%; with SR leukemia, 89.9%; with RPMI-8226 leukemia it was 99.1%; with OVCAR-8 ovarian it was 102%; with OVCAR-5 ovarian, 102%. The growth was 114% with OVCAR-4 ovarian; 106% in the assay on SK-OV-3 ovarian; 108% in the assay with IGROV1 ovarian; 109% in the assay on OVCAR-3 ovarian; 109% in the assay with HS 578T breast; 107% with NCI/ADR-RES ovarian.

For the compound `Nc1cc(F)ccc1[N+](=O)[O-]`, the growth in the assay on EKVX NSCLC was 100%; with SN12C renal, 98.6%; in the assay with UO-31 renal, 94.2%; in the assay on TK-10 renal, 104%; in the assay on ACHN renal, 104%; in the assay on CAKI-1 renal it was 92.2%. The growth was 102% in the assay on A498 renal; 110% with CCRF-CEM leukemia; 109% in the assay with MOLT-4 leukemia; 114% with SR leukemia; 106% in the assay on RPMI-8226 leukemia; 118% with OVCAR-8 ovarian. Further, the growth with OVCAR-5 ovarian was 97.4%; in the assay with OVCAR-4 ovarian it was 106%; in the assay on SK-OV-3 ovarian, 114%; in the assay with IGROV1 ovarian, 98.4%; with OVCAR-3 ovarian, 115%; in the assay on HS 578T breast, 98.7%. The growth in the assay with NCI/ADR-RES ovarian was 107%.

For the compound `CC(=O)OCC1CCC(COC(C)=O)CC1` (stereo unspecified), the growth is 89.8% with SK-MEL-2 melanoma; 110% with SN12C renal; 91.9% in the assay on UO-31 renal; 89.1% in the assay on TK-10 renal; 109% in the assay on A498 renal; 115% in the assay with CCRF-CEM leukemia. In addition, the growth with MOLT-4 leukemia was 93.1%; with SR leukemia, 95.7%; with RPMI-8226 leukemia it was 103%; in the assay on OVCAR-8 ovarian it was 106%; in the assay with OVCAR-5 ovarian it was 106%; with OVCAR-4 ovarian, 111%. Besides, the growth with SK-OV-3 ovarian is 87.9%; in the assay on IGROV1 ovarian, 105%; in the assay with OVCAR-3 ovarian, 102%; in the assay with HS 578T breast, 106%; in the assay with NCI/ADR-RES ovarian, 99.2%.

As for `CCOc1ccccc1NC(=O)CCl`, the growth with EKVX NSCLC is 111%; with SN12C renal, 94.5%; in the assay on UO-31 renal, 116%; in the assay with TK-10 renal, 94.5%; in the assay on ACHN renal it was 108%; with CAKI-1 renal, 95.6%. Also, the growth with A498 renal was 113%; in the assay on CCRF-CEM leukemia, 63.5%; in the assay on MOLT-4 leukemia, 70.2%; with SR leukemia, 74.8%; in the assay on RPMI-8226 leukemia it was 88.8%; with OVCAR-8 ovarian it was 86.9%. Also, the growth was 124% in the assay on OVCAR-5 ovarian; 45.9% with OVCAR-4 ovarian; 109% in the assay with SK-OV-3 ovarian; -12% (active) with IGROV1 ovarian; 95.4% in the assay with OVCAR-3 ovarian; 94.9% with HS 578T breast. The growth with NCI/ADR-RES ovarian was 106%.

In the case of `O=S(=O)(O)c1ccc(O)c(C2CCCCC2)c1`, the growth in the assay with SK-MEL-2 melanoma is 102%; in the assay with SN12C renal it was 105%; with UO-31 renal, 91%; with TK-10 renal, 95%; in the assay on CAKI-1 renal, 94.4%; with A498 renal it was 66.3%. The growth in the assay on CCRF-CEM leukemia is 110%; with MOLT-4 leukemia, 99.9%; in the assay with SR leukemia, 98.3%; in the assay on RPMI-8226 leukemia, 105%; in the assay with OVCAR-8 ovarian, 102%; in the assay on OVCAR-5 ovarian it was 103%. For the same compound, the growth in the assay with OVCAR-4 ovarian is 94.4%; with IGROV1 ovarian, 107%; in the assay on OVCAR-3 ovarian it was 113%; with HS 578T breast it was 116%; with NCI/ADR-RES ovarian, 118%.

Take `C=CCC(O)C=C` (stereo unspecified): the growth in the assay on SK-MEL-2 melanoma was 106%; with UO-31 renal, 83.1%; in the assay on TK-10 renal, 96.2%; with ACHN renal, 100%; in the assay with CAKI-1 renal it was 97.4%; in the assay with A498 renal it was 88.7%. For the same compound, the growth was 94.1% in the assay with CCRF-CEM leukemia; 91.4% with MOLT-4 leukemia; 84.4% in the assay on SR leukemia; 105% in the assay on RPMI-8226 leukemia; 101% with OVCAR-8 ovarian; 108% with OVCAR-5 ovarian. For the same compound, the growth was 106% in the assay with OVCAR-4 ovarian; 94% in the assay with SK-OV-3 ovarian; 103% with IGROV1 ovarian; 108% in the assay with OVCAR-3 ovarian; 101% with HS 578T breast; 103% with NCI/ADR-RES ovarian.

Take `CN(C)CCOC(=O)Nc1ccc(Cc2ccc(NC(=O)OCCN(C)C)cc2)cc1`: the growth in the assay on SK-MEL-2 melanoma is 101% [100 µM]; with SN12C renal, 97.5% [100 µM]; in the assay on UO-31 renal it was 68.6% [100 µM]; with TK-10 renal, 124% [100 µM]; with CAKI-1 renal it was 73% [100 µM]; in the assay on A498 renal, 126% [100 µM]. Further, the growth in the assay with CCRF-CEM leukemia was 51.3% [100 µM]; in the assay with MOLT-4 leukemia it was 37.6% [100 µM]; in the assay with SR leukemia, -39.4% [100 µM] (active); in the assay with RPMI-8226 leukemia, 16.8% [100 µM]; in the assay on OVCAR-8 ovarian, 98.2% [100 µM]; in the assay with OVCAR-5 ovarian, 85.1% [100 µM]. Besides, the growth with OVCAR-4 ovarian is 94.6% [100 µM]; in the assay on IGROV1 ovarian, 83.2% [100 µM]; with OVCAR-3 ovarian, 90.4% [100 µM]; with HS 578T breast, 73.1% [100 µM]; in the assay on NCI/ADR-RES ovarian, 98.5% [100 µM].

Take `CC(=O)c1cccc(N(C)S(=O)(=O)c2ccc(C)cc2)c1`: the growth is 94.2% in the assay with SK-MEL-2 melanoma; 103% with SN12C renal; 82.2% in the assay on UO-31 renal; 90.4% in the assay with TK-10 renal; 107% in the assay with ACHN renal; 97.7% in the assay on CCRF-CEM leukemia. Further, the growth is 94.9% in the assay on MOLT-4 leukemia; 44.7% in the assay with SR leukemia; 102% in the assay on RPMI-8226 leukemia; 101% in the assay with OVCAR-8 ovarian; 90.7% in the assay with OVCAR-5 ovarian; 87.7% in the assay with OVCAR-4 ovarian. Moreover, the growth with SK-OV-3 ovarian was 109%; with IGROV1 ovarian it was 82.5%; in the assay with OVCAR-3 ovarian it was 105%; in the assay on HS 578T breast, 102%; in the assay on NCI/ADR-RES ovarian, 82.4%.

In the case of `Cc1ccc(S(=O)(=O)CCCl)cc1`, the growth with EKVX NSCLC is 97.6%; with SN12C renal, 99%; in the assay on UO-31 renal it was 74.2%; with TK-10 renal, 97.4%; in the assay on ACHN renal, 98.2%; in the assay on CAKI-1 renal, 117%. In addition, the growth with A498 renal is 95.2%; in the assay on CCRF-CEM leukemia, 101%; in the assay on MOLT-4 leukemia it was 95.5%; with SR leukemia, 90%; with RPMI-8226 leukemia, 101%; in the assay with OVCAR-8 ovarian, 101%. The growth with OVCAR-5 ovarian was 101%; with OVCAR-4 ovarian, 107%; in the assay with SK-OV-3 ovarian it was 124%; in the assay with IGROV1 ovarian, 123%; with OVCAR-3 ovarian, 131%; in the assay with HS 578T breast, 102%. Besides, the growth in the assay on NCI/ADR-RES ovarian is 105%.
